Among all 48,000 compounds or so, about 13,000 (27%) showed an effect of 50% or more. This is one part of the list.
test system: Wolbachia pipientis; experiment: Anti-Wolbachia Cell-Based Screen; type: functional; set-up: scale not given: in the data most compounds retested in dose-response had high values; settings: 5 µM

Compound	Percent Effect [%]
O=C1OCCC1N1CCN(c2cnccn2)CC1 (configuration not stated)	-13.03
O=C(c1cccc(O)c1)N1C[C@@H](CN2CCCCC2)[C@@H](CO)C1	36.38
CCOc1cc(C)nc(N2CCN(C(=O)c3ccc[nH]3)CC2)n1	-4.872
CC1(C)OC(=O)N(CCCOc2ccc(F)cc2)C1=O	96.74
CN(C)C(=O)CCCNC(=O)C(c1cccc(F)c1)N(C)C (configuration not stated)	-9.864
O=C1CC2(CCN(S(=O)(=O)C3CC3)C2)CN1c1cncnc1 (configuration not stated)	7.231
c1nc(N2CCCC2)ncc1CN1CCCC(CN2CCCCC2)C1 (configuration not stated)	95.39
COc1ccc(C)cc1-n1c(COC(C)C)n[nH]c1=O	0.04984
O=C(Nc1nc2c(s1)CCC2)NC1CCCC1	91.02
O=C1N(Cc2cccnc2)C[C@H]2CN(S(=O)(=O)c3ccccc3)CCN12	-1.281
Cc1noc(C)c1-c1cccc(C2CN(S(=O)(=O)N(C)C)CCO2)n1 (configuration not stated)	137.9
CC(C)NC(=O)N1C[C@@H](F)[C@@H](OCc2nc3ccccc3o2)C1	-6.815
CCCn1nccc1S(=O)(=O)N1CCC2(CCCN(C(C)C)C2=O)C1 (configuration not stated)	7.399
COCCNC(=O)Cn1cc2c(n1)c(C)nn2C(C)C	92.82
CCOC(=O)C1CCN(c2nccc(-n3nc(C)cc3C)n2)CC1	112.2
CC(C)N(CC(=O)O)Cc1cccc(Br)c1.Cl	-4.939
CCNC(=O)NC(=O)CN1CCOC(c2ccc(Br)cc2)C1 (configuration not stated)	-12.38
O=C(CCNC(=O)c1ccoc1)Nc1ccccc1F	-1.29
C=C(C)COc1ccc(C(=O)NCCn2c(C)cc(C)nc2=O)cc1	3.763
Cc1nc(N(C)C)nc(N2CCC3(CC2)CNC(=O)O3)c1C	97.26
O=C(COc1ccccc1)N1CCC[C@]2(C[C@@H](OCC3CC3)CO2)C1	18.43
CN(C)CC(=O)N1C[C@@H]2CC[C@H](Oc3ccccc3Cl)[C@@H]2C1	-7.066
O=C(CCCn1cncn1)NC1CCc2nccn2C1 (configuration not stated)	92.38
Cc1ccc2c(ccn2CCC(=O)N2CCC(C(N)=O)CC2)c1	23.62
CN(Cc1ccc(Cl)s1)C(=O)NCCN1CCCCCC1=O	-12.97
CNc1cc(C)nc(N2C[C@H](C3CC3)[C@@H](N)C2)n1	-22.96

Compound	Percent Effect [%]
CCn1cc(C(=O)N2C[C@H]3C[C@H](Oc4ccccc4)C[C@H]3C2)cn1	75.19
CN(C)c1cnnc(N2CCN(C(=O)Cc3ccccc3)CC2)c1	6.121
Cc1cc(C(C)C(=O)N2CCCN(Cc3cscn3)CC2)c(C)o1 (configuration not stated)	-21.53
O=C(NC[C@H]1OC[C@@H](NC2CCCCC2)[C@@H]1O)c1cccs1	2.272
Cc1noc2nc(C3CCCN(Cc4ccncc4)C3)cc(C(F)F)c12 (configuration not stated)	102.2
OC(COCc1cccs1)CN1CCC(c2ccn[nH]2)CC1 (configuration not stated)	-8.119
COc1ccc(C(=O)NCC(=O)N(Cc2ccsc2)C2CC2)cc1OC	-17.21
C=C(C)CN(CC)C(=O)c1cc(C)ccc1NS(C)(=O)=O	12.91
Cc1cc(C)n(-c2cncc(NCCNC(=O)C(C)C)n2)n1	1.534
O=C(O)C(F)(F)F.O=C1CCCN1Cc1ncn2c1CN(C(=O)N1CCCC1)CCC2	106.2
O=C(NCCC(O)c1ccco1)c1ccccc1Br (configuration not stated)	14.27
Cc1cccc(N2CCN(CCNC(=O)C(C)n3cncn3)CC2)c1 (configuration not stated)	8.571
CN(C)C(=O)N1C[C@@H](C(=O)NCc2ccco2)C[C@H]2OCC[C@H]21	111.8
CC1(C)CN(C(=O)CC2CCS(=O)(=O)CC2)C[C@]1(C)O	8.618
CCOc1ccccc1C(CC(=O)O)NC(C)=O (configuration not stated)	10.47
CCN1CCC2(CC1)CC(NC(=O)c1c[nH]cn1)c1ccccc1O2 (configuration not stated)	-7.488
Cc1cc(C(=O)N2CCC3(CC2)C(=O)N(C)CCN3CC(C)C)c(C)o1.O=C(O)C(F)(F)F	105.2
CC(C)(C)c1ncc(C(=O)NCCS(N)(=O)=O)s1	-2.112
Cc1cc(C)cc(C(C)NCc2nnc(C)s2)c1 (configuration not stated)	-26.09
Cc1nc(C2CCCN2CC(=O)N(Cc2ccsc2)C2CC2)no1 (configuration not stated)	-3.982
O=C(NC1CC1)C1CN(C(=O)c2cnccn2)C1	-10.02
O=C(CC1CC1)N1CCC2(CC1)CN(Cc1cccnc1)C(=O)CO2.O=C(O)C(F)(F)F	85.91
Cc1ncsc1CCC(=O)NC1CCN(c2ccc(Cl)nn2)CC1	-3.367
COc1ccc(Cl)cc1NCC(=O)NCCc1ccccn1	3.443
Cc1cc(C)cc(N(C)S(=O)(=O)c2cc3c(c(C(=O)O)c2)OCCO3)c1	-3.92
CCOC(=O)NC1CCCN(Cc2ccc(-n3cncn3)c(C)c2)C1 (configuration not stated)	8.303

Compound	Percent Effect [%]
O=C(NCCNc1ccc(Br)cn1)c1ccc(O)cc1	-11.29
COc1ccc(CCC2CCCN(C(=O)c3cnc(N)nc3C)C2)cc1 (configuration not stated)	107.8
CC1c2ncc(COCC3CC3)n2CCN1S(=O)(=O)N(C)C (configuration not stated)	-6.883
Cc1c(C(=O)N2CCC2(C)C)nnn1-c1cccc2cccnc12	0.9445
Cc1noc(C)c1CN1C[C@@H](C(=O)O)[C@H](c2ccccn2)C1	-12.63
O=C(c1cnc(OCC(F)(F)F)c(Cl)c1)N1CCc2ccc(O)cc2C1	-3.134
OC(CN1CCC(c2ccn[nH]2)CC1)c1cccc(C(F)(F)F)c1 (configuration not stated)	117.8
Cc1ccc(=O)n(CC(=O)N(C)Cc2csc(-c3cccs3)n2)n1	-12.57
COCc1nc(CNC(=O)c2cc(C)c(C)[nH]c2=O)no1	-2.692
O=S(=O)(NCCCn1ccc2ccccc21)N1CCCCC1	-18.64
CCN1CCC2(CC1)C(=O)N(c1ccc(C)nc1)CCN2CC(C)C.O=C(O)C(F)(F)F	-13.38
CN1CCOC(C)(C(=O)Nc2nc(C(C)(C)C)cs2)C1 (configuration not stated)	82.99
Cc1cccc(C2(CNC(=O)C(C)NC(N)=O)CCCC2)c1 (configuration not stated)	-11.64
Cc1nc(C)c2c(n1)CCN(C(=O)CN(C)C)CC2	-4.048
Cc1ccc(S(C)(=O)=O)cc1C(=O)NS(=O)(=O)c1ccc(Cl)cc1	-5.911
COC1CCN(C(=O)Nc2cc(C(F)(F)F)c[nH]c2=O)CC1	107.9
CCN1CCn2c(C)cnc2C12CCN(C(=O)COC)CC2.O=C(O)C(F)(F)F.O=C(O)C(F)(F)F	77.99
O=C(CN1CCCCC1Cn1cncn1)NCCOc1ccccc1 (configuration not stated)	140
COc1ncccc1-c1nc(-c2ccccn2)nn1C1CCN(C)CC1	-6.109
Cc1cccc(N(CCC(N)=O)CC(=O)NC2CCCC2)c1	-5.461
Cc1nc(CN2CCC(C(=O)O)(n3ccc(-c4ccco4)n3)CC2)co1	4.507
O=C(NS(=O)(=O)c1cnn(-c2ccccc2F)c1)c1ccco1	-14.51
CC(NC(=O)NCCCNS(C)(=O)=O)c1ccncc1 (configuration not stated)	0.1158
COCCNC(=O)c1nc2c(s1)CCCN2Cc1ccccc1	6.623
COc1cc(OC)c(-n2nnc(C(=O)O)c2C)cc1Cl	-3.799
CC(=O)N1CCN(C(=O)NCc2csc(Br)c2)CC1	1.629

Compound	Percent Effect [%]
Cc1cnc(N2C[C@@H]3CN(C4CCOC4)CCC[C@]3(C(=O)O)C2)nc1.O=C(O)C(F)(F)F (some centres not stated)	115.6
CN(Cc1cc(-c2ccccc2)no1)C(=O)CNS(C)(=O)=O	-3.143
COCC(=O)N1CCN(c2cc(C)nc(C3CCCN3C(C)=O)c2)CC1 (configuration not stated)	105.4
c1ccc(O[C@H]2COCCN(Cc3c[nH]c4ccccc34)C2)cc1	61.61
CC[C@@H](CO)Nc1cc(-c2cn[nH]c2)ncn1	98.52
CN(Cc1ccco1)Cc1cncc2c1CCN(S(C)(=O)=O)C2.Cl.Cl	114
COCC1CC2(CCN(C(=O)c3cc(C)oc3C)CC2)CN1C(C)C.O=C(O)C(F)(F)F (configuration not stated)	17.98
Cc1cccc(OC2CCN(c3nc(N)nc4[nH]cnc34)CC2)c1	-26.6
CCN(Cc1ccncc1)C(=O)c1cn(CCCc2ccccc2)nn1	-1.571
CS(=O)(=O)N1CCc2c(nnn2CC2CC2)C1COCC1CC1 (configuration not stated)	9.145
Cc1noc(C)c1CNC[C@@]1(COc2cccnc2)C[C@@H](O)[C@@H](O)C1.Cl.Cl	-8.065
Cc1cc(-c2ccccc2C(=O)O)nc(C2CCCCN2C)n1 (configuration not stated)	97.78
CCc1nccn1C1CCCN(C(=O)c2ccn(C)c(=O)c2)C1 (configuration not stated)	-5.694
Cc1cccc(CN2C[C@@H]3CN(C(=O)c4cnccn4)C[C@@H]3C2=O)c1	-5.846
CCCOc1ccccc1C(N)CC(C)C (configuration not stated)	-0.2003
O=C(Nc1ccc(N2CCCCC2)nc1)N1CCc2sccc2C1	2.777
CC1c2ncc(CN3CCN(C)CC3)n2CCN1Cc1cnn(C)c1.O=C(O)C(F)(F)F.O=C(O)C(F)(F)F.O=C(O)C(F)(F)F (configuration not stated)	96.74
COCCN(CC(C)C)C(=O)c1cccc(Nc2cnccn2)c1	186.1
CN(C)C(=O)N1CCC2(CC1)COCCN(c1ncccn1)C2	89.78
O=C1N(CC2CC2)C2(CCSCC2)NC12CCCC2	-1.128
O=C1CN(S(=O)(=O)c2ccc(F)cc2)CC(O)CN1CC1CC1 (configuration not stated)	106.3
CN(C)C(CNC(=O)c1nc(N2CCCC2)ncc1Cl)c1ccco1 (configuration not stated)	2.501
CCOC(=O)N1CCN(C(=O)c2cc(-c3ccccc3F)on2)CC1	1.064
Cc1ccc(OCC(=O)N2C[C@@H]3CN(C)CCO[C@@H]3C2)cc1.O=C(O)C(F)(F)F	-15
